Measurements from PubChem BioAssay (NCATS).
Inconclusive results are not listed. Active and inactive are the calls of the source. The call rests on the fitted dose curve; in most records, active means well fitted inhibition curve with a large enough effect; inconclusive means small, poorly fitted or top-dose-only effect; inactive means flat fitted curve, though single readings scatter.

How the values were obtained:
Experiment in all cases: qHTS profiling for inhibitors of Plasmodium falciparum proliferation (AID 504749);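 further: 0% = DMSO vehicle and full inhibition = artemisinin control; nearly all actives have a fitted effect of over 60% in size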
Conditions in all cases: P. falciparum in erythrocytes, SYBR Green DNA, 72 h; series mostly up to 28.7 µM
CP194 = test system: CP194
Summary of the method: (§1)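 SYBR Green fluorescence (ex 485 nm, em 535 nm) reports parasite DNA after 72 h compound exposure of infected red cells at 0.3% parasitemia, 2.5% hematocrit; signal normalized to 0.29 uM artemisinin and vehicle wells.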

CP201 = test system: CP201
Summary of the method: as §1

CP203 = test system: CP203
Summary of the method: as §1

CP211 = test system: CP211
Summary of the method: as §1

CP215 = test system: CP215
Summary of the method: as §1

CP217 = test system: CP217
Summary of the method: as §1

CP237 = test system: CP237
Summary of the method: as §1

CP238 = test system: CP238
Summary of the method: as §1

CP247 = test system: CP247
Summary of the method: as §1

CP250 = test system: CP250
Summary of the method: as §1

CP252 = test system: CP252
Summary of the method: as §1

CP256 = test system: CP256
Summary of the method: as §1

CP260 = test system: CP260
Summary of the method: as §1

CP262 = test system: CP262
Summary of the method: as §1

CP265 = test system: CP265
Summary of the method: as §1

CP266 = test system: CP266
Summary of the method: as §1

CP268 = test system: CP268
Summary of the method: as §1

CP269 = test system: CP269
Summary of the method: as §1

CP286 = test system: CP286
Summary of the method: as §1

CP291 = test system: CP291
Summary of the method: as §1

Clc1ccc2c(c1)C(c1ccccc1)=NCc1nncn1-2
inactive: Potency (CP194) | Potency (CP201) | Potency (CP203) | Potency (CP211) | Potency (CP215) | Potency (CP217) | Potency (CP237) | Potency (CP238) | Potency (CP247) | Potency (CP250) | Potency (CP252) | Potency (CP256) | Potency (CP260) | Potency (CP262) | Potency (CP265) | outcome (CP266) | Potency (CP268) | Potency (CP269) | Potency (CP286) | Potency (CP291)

NC(=O)CS(=O)C(c1ccccc1)c1ccccc1 (stereo not drawn)
inactive: Potency (CP194) | Potency (CP201) | Potency (CP203) | Potency (CP211) | Potency (CP215) | Potency (CP217) | Potency (CP237) | Potency (CP238) | Potency (CP247) | Potency (CP250) | Potency (CP252) | Potency (CP256) | Potency (CP260) | Potency (CP262) | Potency (CP265) | outcome (CP266) | Potency (CP268) | Potency (CP269) | Potency (CP286) | Potency (CP291)

Oc1ccc(Cl)cc1
inactive: Potency (CP194) | Potency (CP201) | Potency (CP203) | Potency (CP211) | Potency (CP215) | Potency (CP217) | Potency (CP237) | Potency (CP238) | Potency (CP247) | Potency (CP250) | Potency (CP252) | Potency (CP256) | Potency (CP260) | Potency (CP262) | Potency (CP265) | outcome (CP266) | Potency (CP268) | Potency (CP269) | Potency (CP286) | Potency (CP291)

COP(=S)(OC)Oc1ccc(S(=O)(=O)N(C)C)cc1
inactive: Potency (CP194) | Potency (CP201) | Potency (CP203) | Potency (CP211) | Potency (CP215) | Potency (CP217) | Potency (CP237) | Potency (CP238) | Potency (CP247) | Potency (CP250) | Potency (CP252) | Potency (CP256) | Potency (CP260) | Potency (CP262) | Potency (CP265) | outcome (CP266) | Potency (CP268) | Potency (CP269) | Potency (CP286) | Potency (CP291)

Nc1ccc([As](=O)(O)O)cc1
inactive: Potency (CP194) | Potency (CP201) | Potency (CP203) | Potency (CP211) | Potency (CP215) | Potency (CP217) | Potency (CP237) | Potency (CP238) | Potency (CP247) | Potency (CP250) | Potency (CP252) | Potency (CP256) | Potency (CP260) | Potency (CP262) | Potency (CP265) | outcome (CP266) | Potency (CP268) | Potency (CP269) | Potency (CP286) | Potency (CP291)

Nc1ccccc1C(=O)O
inactive: Potency (CP194) | Potency (CP201) | Potency (CP203) | Potency (CP211) | Potency (CP215) | Potency (CP217) | Potency (CP237) | Potency (CP238) | Potency (CP247) | Potency (CP250) | Potency (CP252) | Potency (CP256) | Potency (CP260) | Potency (CP262) | Potency (CP265) | Potency (CP268) | Potency (CP269) | Potency (CP286) | Potency (CP291)

CC(C)=CC1C(C(=O)OCN2C(=O)C3=C(CCCC3)C2=O)C1(C)C (stereo not drawn)
inactive: Potency (CP194) | Potency (CP201) | Potency (CP203) | Potency (CP211) | Potency (CP215) | Potency (CP217) | Potency (CP237) | Potency (CP238) | Potency (CP247) | Potency (CP250) | Potency (CP252) | Potency (CP256) | Potency (CP260) | Potency (CP262) | Potency (CP265) | outcome (CP266) | Potency (CP268) | Potency (CP269) | Potency (CP286) | Potency (CP291)

CC(C)NC(C)C
inactive: Potency (CP194) | Potency (CP201) | Potency (CP203) | Potency (CP211) | Potency (CP215) | Potency (CP217) | Potency (CP237) | Potency (CP238) | Potency (CP247) | Potency (CP250) | Potency (CP252) | Potency (CP256) | Potency (CP260) | Potency (CP262) | Potency (CP265) | outcome (CP266) | Potency (CP268) | Potency (CP269) | Potency (CP286) | Potency (CP291)

O=C1CN=C(c2ccccc2)c2cc([N+](=O)[O-])ccc2N1
inactive: Potency (CP194) | Potency (CP201) | Potency (CP203) | Potency (CP211) | Potency (CP215) | Potency (CP217) | Potency (CP237) | Potency (CP238) | Potency (CP247) | Potency (CP250) | Potency (CP252) | Potency (CP256) | Potency (CP260) | Potency (CP262) | Potency (CP265) | outcome (CP266) | Potency (CP268) | Potency (CP269) | Potency (CP286) | Potency (CP291)

CCCCC/C=C\C/C=C\C/C=C\C/C=C\CCCC(=O)NCC(=O)O
inactive: activity, negative = inhibition (CP194) 0.793% [at 2.67 µM] | activity, negative = inhibition (CP201) 1.43% [at 2.67 µM] | activity, negative = inhibition (CP203) 6.81% [at 2.67 µM] | activity, negative = inhibition (CP211) 8.66% [at 2.67 µM] | activity, negative = inhibition (CP215) 4.08% [at 2.67 µM] | activity, negative = inhibition (CP217) -11% [at 2.67 µM] | activity, negative = inhibition (CP237) 0.3% [at 2.67 µM] | activity, negative = inhibition (CP238) -1.95% [at 2.67 µM] | activity, negative = inhibition (CP247) 9.07% [at 2.67 µM] | activity, negative = inhibition (CP250) 11.6% [at 2.67 µM] | activity, negative = inhibition (CP252) -0.781% [at 2.67 µM] | activity, negative = inhibition (CP256) 0.973% [at 2.67 µM] | activity, negative = inhibition (CP260) 4.28% [at 2.67 µM] | activity, negative = inhibition (CP262) 2.09% [at 2.67 µM] | activity, negative = inhibition (CP265) 2.88% [at 2.67 µM] | activity, negative = inhibition (CP268) -7.02% [at 2.67 µM] | activity, negative = inhibition (CP269) 0.824% [at 2.67 µM] | activity, negative = inhibition (CP286) 0.0979% [at 2.67 µM] | activity, negative = inhibition (CP291) -4.76% [at 2.67 µM]

C[C@]12CCC(=O)C=C1CC[C@@H]1[C@@H]2CC[C@]2(C)C(=O)CC[C@@H]12
inactive: Potency (CP194) | Potency (CP201) | Potency (CP203) | Potency (CP211) | Potency (CP215) | Potency (CP217) | Potency (CP237) | Potency (CP238) | Potency (CP247) | Potency (CP250) | Potency (CP252) | Potency (CP256) | Potency (CP260) | Potency (CP262) | Potency (CP265) | outcome (CP266) | Potency (CP268) | Potency (CP269) | Potency (CP286) | Potency (CP291)

CN1C(=O)COc2c(C(=O)NC3CN4CCC3CC4)cc(Cl)cc21 (stereo not drawn)
inactive: Potency (CP194) | Potency (CP201) | Potency (CP203) | Potency (CP211) | Potency (CP215) | Potency (CP217) | Potency (CP237) | Potency (CP238) | Potency (CP247) | Potency (CP250) | Potency (CP252) | Potency (CP256) | Potency (CP260) | Potency (CP262) | Potency (CP265) | outcome (CP266) | Potency (CP268) | Potency (CP269) | Potency (CP286) | Potency (CP291)

CN1C(=O)CCS(=O)(=O)C1c1ccc(Cl)cc1 (stereo not drawn)
inactive: Potency (CP194) | Potency (CP201) | Potency (CP203) | Potency (CP211) | Potency (CP215) | Potency (CP217) | Potency (CP237) | Potency (CP238) | Potency (CP247) | Potency (CP250) | Potency (CP252) | Potency (CP256) | Potency (CP260) | Potency (CP262) | Potency (CP265) | outcome (CP266) | Potency (CP268) | Potency (CP269) | Potency (CP286) | Potency (CP291)
